The list shows a part of the results. Results filed as inconclusive are left out. Calls of active or inactive are those of the source. Calls follow the shape of the dose curve; as a rule, active = well fitted inhibition curve with a large enough effect; inconclusive = small, poorly fitted or top-dose-only effect; inactive = no such curve, though single readings can be large or run the other way.

The assay is described as follows: qHTS of pediatric cancer cell lines to identify multiple opportunities for drug repurposing: Orthogonal 3D caspase screen for TC32 cells. To be noted: TC32 3D spheroids, caspase-3/7 fluorescence imaging, 24 h; series mostly up to 30.7 µM; caspase activation, negative = activation: at the top concentration. An excerpt: Drug repurposing or repositioning has been offered as a strategy for drug development in oncology programs. This approach has special potential for childhood cancers and other rare or orphan diseases, where the expected return on new drug development has been a disincentive to pharmaceuticals. […] In this project we exploit the poly-pharmacology of drugs to discover new indications via phenotypic screening of a panel of 19 well-characterized cell lines derived from solid tumors seen in children and adolescents. The goal is to identify approved drugs with previously unrecognized anticancer properties that has the potential to reveal new mechanisms and biological processes involved in carcinogenesis or drug resistance. We employed a titration-based paradigm (quantitative high-throughput screening or qHTS), where all compounds were tested at multiple concentrations for their effect on cell viability. Concentration-response curves (CRCs) were derived directly from the primary screen, and both potency and efficacy values were used to identify compounds with robust bioactivity profiles. […] These two assays will be used to validate active compounds and assess the correlation of compound's potency in 2D vs 3D cultures on selected cell lines. Assay Submitter: Nathalia J. Martinez, National Center for Advancing Translational Sciences, National Institutes of Health, Rockville, MD, USA; email: natalia.martinez@nih.gov Shen, M et al. Quantitative high-throughput phenotypic screening of pediatric cancer cell lines identifies multiple opportunities for drug repurposing. Oncotarget 2017 Dec 19;9(4):4758-4772. PMID 29435139.
The cells were obtained from University of North Carolina (UNC), Pediatric Preclinical Testing Program (PPT), and Coriell Institute (CI). qHTS apoptosis assay in 3D cultures: For the apoptosis assay, cells were assayed in phenol red-free growth media at a density of 1,000 cells/well. Thirty microliters of cells were dispensed into 384-well, ULA, round bottom plates (Corning) using a Multidrop dispenser. Plates were spun down at 1,000 rpm for 1 min and incubated at 37 C, 5% CO2, under a humidified atmosphere for 24 hours to allow spheroid formation. Ninety-two nanoliter of compounds and controls were subsequently transferred via GNF Pintool. Plates were sealed using a breathable seal (Diversified Biotech, Dedham, MA) and incubated for 24 hours at 37C before addition of CellEvent Caspase-3/7 green detection reagent (TheremoFisher Scientific). Staurosporine at final concentrations of 3 µM was used as positive control. Spheroids were imaged using bright-field and green (EX: […]) filters and analyzed with the Celigo Tumorsphere 1+2 application software. Spheroids were first identified using bright-field segmentation, and the average fluorescent intensity of the green channel was used to quantify caspase activation as percent activity based on neutral control DMSO and positive control.
For the molecule `COC(=O)Nc1nc2ccc(Sc3ccccc3)cc2[nH]1`, the Potency was 11400 nM (active). Regarding `COc1c(C)c2c(c(O)c1C/C=C(\C)CCC(=O)O)C(=O)OC2`, the “caspase activation, negative = activation” value (“caspase activation” below) was 3.92% (inactive). Take `CC[C@]1(O)C[C@@H]2CN(CCc3c([nH]c4ccccc34)[C@@](C(=O)OC)(c3cc4c(cc3OC)N(C)[C@H]3[C@@](O)(C(=O)OC)[C@H](OC(C)=O)[C@]5(CC)C=CCN6CC[C@]43[C@@H]65)C2)C1`: the Potency was 72.2 nM (active).

As to `C=C1C(=CC=C2CCC[C@]3(C)[C@@H]([C@H](C)C=C[C@H](C)C(C)C)CC[C@@H]23)C[C@@H](O)C[C@@H]1O`, the “caspase activation” value was -7.49% (inactive). On to `CC(NCc1ccc2c(c1)nc(NC(=O)c1ccc(-c3cn[nH]c3)s1)n2CC(C)(C)O)C(C)(C)C` (stereo unspecified), for which the Potency is 1440 nM (active). As to `CC1(C)O[C@@H]2C[C@@H]3[C@H]4C[C@@H](F)C5=CC(=O)C=C[C@]5(C)[C@@]4(F)[C@@H](O)C[C@]3(C)[C@]2(C(=O)CO)O1`, the “caspase activation” value was -3.8% (inactive).

(Values after PubChem BioAssay AID1347138 (National Center for Advancing Translational Sciences (NCATS), 2019).)
